Screening results: PubChem, several laboratories
CYP2C9 inhib – human CYP2C9 inhibition; P11712; CYP2C9 Supersomes, luciferin-H conversion, luminescence; inhibition, % at 5 µM; actives 20% (n = 96,000); AID 777;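 active means blocking of liver enzyme CYP2C9 beyond about 50% at 5 µM, limit read from the data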
CYP2C19 activ – cytochrome P450 2C19 (human) activation; recombinant CYP2C19, luciferin-H EGE luminescence; stronger effect = higher value; 0 = fully inhibited enzyme, 1 = untreated enzyme; P33261; AID 1025; 96,000 tested, under 10 active; activation factor at 5 µM;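 active means activation factor of at least 2 at 5 µM in the primary screen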
CYP2C9 act – activators of human CYP2C9 | AID 1024 | actives 1.4% (n = 96,000) | recombinant CYP2C9, luciferin-H conversion, luminescence; stronger effect = higher value; factor 1 = untreated enzyme, 0 = blocked | activation factor at 5 µM | P11712;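 active means activation factor of 2 or more for CYP2C9 at a 5 µM dose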
CYP2C19 inhib – human CYP2C19 inhibition; actives 21% (n = 96,000); CYP2C19 Supersomes, luciferin-H EGE luminescence, 30 min; inhibition, % at 5 µM; P33261;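 active means CYP2C19 inhibition above a set limit at 5 µM in the primary screen, cut at about 50% in these data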
EphB4 ephrin blk – EphB4-ephrin-B2 interaction antagonism; inhibition, % at 7 µM; EphB4 LBD / TNYL-RAW-Alexa532 peptide, fluorescence polarization; actives 0.15% (n = 97,000); P54760;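 active means inhibition above the screen-wide mean inhibition plus 3 SD, cut at about 15% in these data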
Target sequence (P54760 whole entry, looked up, the tested form may be a part): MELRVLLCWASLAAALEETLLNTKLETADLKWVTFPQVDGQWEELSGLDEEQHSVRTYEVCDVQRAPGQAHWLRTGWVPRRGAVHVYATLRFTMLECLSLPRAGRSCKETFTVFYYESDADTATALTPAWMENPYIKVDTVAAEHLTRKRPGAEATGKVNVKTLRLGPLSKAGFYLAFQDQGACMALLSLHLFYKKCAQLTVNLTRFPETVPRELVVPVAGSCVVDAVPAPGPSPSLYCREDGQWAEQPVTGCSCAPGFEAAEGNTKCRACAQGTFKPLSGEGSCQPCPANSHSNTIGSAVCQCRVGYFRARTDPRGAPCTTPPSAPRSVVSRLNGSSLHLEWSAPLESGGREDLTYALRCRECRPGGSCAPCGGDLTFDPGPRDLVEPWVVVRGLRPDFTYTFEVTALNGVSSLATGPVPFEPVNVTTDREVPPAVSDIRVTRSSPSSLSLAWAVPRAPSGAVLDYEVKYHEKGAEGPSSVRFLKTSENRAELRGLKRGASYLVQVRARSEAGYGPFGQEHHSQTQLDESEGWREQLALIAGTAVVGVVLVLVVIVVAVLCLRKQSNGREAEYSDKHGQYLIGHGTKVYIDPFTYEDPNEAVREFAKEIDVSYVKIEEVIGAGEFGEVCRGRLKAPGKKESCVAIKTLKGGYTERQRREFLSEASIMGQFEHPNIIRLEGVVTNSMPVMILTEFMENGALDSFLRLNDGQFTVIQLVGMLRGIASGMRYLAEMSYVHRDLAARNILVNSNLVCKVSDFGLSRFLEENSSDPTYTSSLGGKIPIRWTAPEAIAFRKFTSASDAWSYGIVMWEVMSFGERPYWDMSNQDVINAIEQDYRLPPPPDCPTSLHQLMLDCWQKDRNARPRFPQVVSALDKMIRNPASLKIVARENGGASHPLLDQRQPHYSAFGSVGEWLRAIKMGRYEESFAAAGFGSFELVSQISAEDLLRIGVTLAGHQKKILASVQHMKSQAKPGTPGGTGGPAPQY
Hits are given with their value; – = inactive; · = no result given. The list is not random: actives were taken first. Their share in the collection is about 27%.

SMILES	CYP2C9 inhib	CYP2C19 activ	CYP2C9 act	CYP2C19 inhib	EphB4 ephrin blk
O=C(O)C1CC(=O)N(c2ccc3c(c2)OCCO3)C1 (stereo not given)	–	–	–	–	–
Cc1ccc(Nc2nnns2)cc1C	–	–	–	–	–
O=C(CN(C(=O)CCC(=O)Nc1nccs1)c1cccc(F)c1)NCC1CCCO1 (stereo not given)	–	–	–	–	–
COC(=O)c1ccccc1NC(=O)CCNC(=O)Cn1cnc2ccccc2c1=O	–	–	–	–	–
Cc1cc(NCc2ccccc2)nc(-c2ccccc2O)n1	65	–	–	–	–
Cc1c(C(=O)OC2CCCC2C)[nH]c2c1C(=O)CCC2 (stereo not given)	53.8	–	–	–	·
Cc1ccc(NC(=O)C(Cc2ccccc2)NC(=O)c2ccco2)cc1 (stereo not given)	–	–	–	–	–
COC(=O)c1scc(C)c1NC(=O)Cc1ccccc1	–	–	–	–	–
O=P1(O)C=C(c2ccccc2)NC(c2ccccc2)=C1	–	–	–	–	–
COCCNc1c(-c2ccc(O)cc2)nc2ccc(Cl)cn12	·	·	·	·	–
COc1ccc(-c2cc(C(F)(F)F)n3nc(C(=O)NCc4ccco4)cc3n2)cc1	–	–	–	–	–
CCc1nnc(NC(=O)CN2CCN(c3nc(-c4ccccc4)cs3)CC2)s1	64	–	–	–	–
CCCCC(CC)CNC(=O)CCS(=O)(=O)c1cccc2nonc12 (stereo not given)	–	–	–	–	·
O=C(Nc1cccnc1)C1COc2ccccc2O1 (stereo not given)	–	–	–	62	16
Cc1cc(/C=N/n2cnnc2)c(C)n1-c1ccccc1	73	–	–	100	–
Cc1nn(-c2ccccc2)c(Cl)c1/C=C1\SC(=S)NC1=O	76	–	–	–	–
COCCn1nnnc1CN(CCc1ccc(OC)c(OC)c1)Cc1cc2ccc(C)cc2[nH]c1=O	60.8	–	–	58.6	–
Cc1cc(C)c2c(c1)OC(O)(C(F)F)CC2=O (stereo not given)	–	–	–	88	–
CCC(=O)N1CCN=C1SCc1ccccc1	–	–	–	–	–
O=C(Cc1ccc(Cl)cc1)Nc1nc2ccccc2[nH]1	–	–	–	–	–
CCCC(=O)Nc1c(-c2cccs2)c(=O)c2ccccc2n1C	–	–	–	–	–
O=C1CC(N(O)c2ccccc2)C(=O)N1c1cc(Cl)cc(Cl)c1 (stereo not given)	–	–	–	–	–
CC1C(=O)CCN(C(C)C)C1C (stereo not given)	–	–	–	–	–
Cc1onc(-c2ccccc2)c1C(=O)Nc1ccc2c(C)cc(=O)oc2c1	–	–	–	–	·
Cc1cc(C)nc(SCc2nnc(SCC(=O)Nc3ccccc3C)n2Cc2ccco2)n1	70	–	–	62	–
SMILES	CYP2C9 inhib	CYP2C19 activ	CYP2C9 act	CYP2C19 inhib	EphB4 ephrin blk
O=C(NCc1ccco1)C1CCN(C(=O)Cc2ccccc2)CC1	–	–	–	–	–
CSC1=C(C#N)C(c2ccc(C(C)C)cc2)CC(=O)N1 (stereo not given)	–	–	–	–	–
COCCNC(=O)c1ccc2c(=O)n(Cc3ccco3)c(SCC(=O)NC3CCCC3)nc2c1	80.6	–	–	51.7	–
Cc1onc(-c2ccccc2)c1C(=O)OCC(=O)Nc1ccc2c(c1)OCO2	52	–	–	54	–
CCOc1ccc(OCC)c(NC(=O)C2CCN(S(=O)(=O)c3cccnc3)CC2)c1	–	–	–	55	–
O=C(Cc1ccccc1)N/N=C/c1ccccn1	·	·	·	·	–
C=CCn1c(SCc2ccc(Cl)cc2)nc2c1c(=O)[nH]c(=O)n2C	–	–	–	–	–
CCCn1c(SCC(=O)Nc2ccccc2C(=O)OC)nc2c1c(=O)n(C)c(=O)n2C	72	–	–	–	–
CC(=O)N(C)c1ccc(NC(=O)c2ccccc2C(=O)O)cc1	–	–	–	–	–
COc1ccc(-c2cc(NCc3ccccn3)n3ncnc3n2)cc1	–	–	–	–	·
CCCCNC(=O)Cn1c(=O)oc2cc(S(=O)(=O)N3CC(C)CC(C)C3)ccc21 (stereo not given)	57	–	–	–	–
CCOC(=O)C(CC)Sc1nc2c(c(=O)[nH]c(=O)n2C)n1CCc1ccccc1 (stereo not given)	78	–	–	60	–
Oc1ccccc1-c1nnc(-c2ccc(C(F)(F)F)cc2)o1	–	–	–	–	–
Cc1ccc(S(=O)(=O)N2CCN(c3nc(C(C)C)c4c(c3C#N)CC(C)(C)OC4)CC2)cc1	95	–	–	68	–
Cc1ccc(SCc2nc3ccccc3n2CC(=O)Nc2ccccc2)cc1	84.3	–	–	56.9	–
O=C(CSCCO)Nc1cccc(C(F)(F)F)c1	–	–	–	–	–
Cc1ccc(NC(=O)c2ccc(CNc3c(N4CCOCC4)c(=O)c3=O)cc2)cc1	–	–	–	–	–
